We go through 39 sequences from the OligoGym collection.
Also: reference of the scale not given here.

The target of the first assay is GRIA1. Nature of the assay: pooled miR-30 sensor sort-seq; sequence = guide strand. The following applies: shRNA.
Sequence TAAACCTTCAAATCGCACCTGC registered a sensor-assay potency score (higher = more potent) of 0.232.
Same read-out and setting: with TTCTCTAGCTTTATAATCTGGC the figure was -0.406.
Same read-out and setting: with TTGACTGCTGTCACCTGCCAGT the figure was -0.603.
Still for that read-out and setting: the result for TATCGTACCACCATTTGCTTTT reads -0.245.
As to TTTCTGTCTGCTTCGCTAGGTC, the sensor-assay potency score (higher = more potent) was -0.0532.
Still for that read-out and setting: the result for TTATCGTACCACCATTTGCTTT reads -1.73; that for TATAACTTCTTCCCGGACCAAA, -1.38; that for TTTCTCATTAAACTGCACGTTT, -0.314.
Same read-out and setting: with TTGTCTTGTCCTTACTTCCGGA the figure was -0.41; with TCCATCACTGACAATCTCCAGA, -1.21; with TTTGTTTAAGTCAATGTCCATG, -1.06.
Regarding AAATCTATAACTTCTTCCCGGA, the sensor-assay potency score (higher = more potent) turned out to be 0.0312.

For a further assay, the target named is GRIK2. Described as above. The conditions noted are these: shRNA.
Regarding TTGACCAGCACTGACTGCCTTC, the sensor-assay potency score (higher = more potent) is -0.29.
The same measure, in the same setting: with TTCTTCATTACTTTTGACCAGC the figure was -0.437; with TACTGCTCCATATTCTATCTTG, -0.199; with TTTATGTCGATTACACTGCAAG, -0.937.
Still for that read-out and setting: with TAGAGCAGCATCAGTCGTCATA the figure was -0.889; with TTGAGTCGAAGATTATACCTTG, 0.358; with TTGTCCATTGGCATCATCCTGG, -0.234.
As to TTTGTTGTCTGACACCTGGTGC, the sensor-assay potency score (higher = more potent) turned out to be 0.0104.
Sequence TTTGTTTAGCTAAATCATCAGC returned a sensor-assay potency score (higher = more potent) of -0.527.
The sequence TTAATTAGACTCATAAAGCGGG displayed a sensor-assay potency score (higher = more potent) of 0.186.
As for TACACTGCAAGGAACTGACTGT, the sensor-assay potency score (higher = more potent) was found to be 0.034.
Same read-out and setting: with TCGAACATAGGTAATAGCCAGT the figure was -0.567.

A further assay addresses GRIPAP1. The assay is described as above. The following applies: shRNA.
TTCCATTGCTAGCTCATCCAGC came in with a sensor-assay potency score (higher = more potent) of -0.174.
Same read-out and setting: the result for TTCCTGTGCATCTGCACTCTGG reads -1.21.
The same measure, in the same setting: the result for TTCTTGAAGTTGTTCCAGCAGT reads -0.658; that for TTCTTTTTCAGTTTCTCGGAGA, -0.31.
Consider TTTCTTTTTCAGTTTCTCGGAG, for which the sensor-assay potency score (higher = more potent) is -0.138.
Still for that read-out and setting: with TATTTCTTGAAGTTGTTCCAGC the figure was -0.115; with TTGAAGTTCTTCCACTGTCTGC, -0.043.
Still for that read-out and setting: with TTTGCTGAACTCCTTATCCAAG the figure was -1.41; with TTCCTTGCTGAACTCGGCCATT, -1.52; with TTTGTGATCAGCTTCCTTCCGT, 0.395.
On the same count and under the same terms, the result for TTGTGATCAGCTTCCTTCCGTT reads -0.347.
As for TTGCTGGTTCTCTTGCTCCAGC, the sensor-assay potency score (higher = more potent) was -0.982.

The target in the next assay is GRK1. Described as above. The following applies: shRNA.
Sequence TTGTCCAGCAGCACGTTCTCGG returned a sensor-assay potency score (higher = more potent) of -0.903.
Regarding TAGACAGTTTTGGAGTCTGGGA, the sensor-assay potency score (higher = more potent) was -1.3.
The same measure, in the same setting: with TAGTCCTCGATGTCTTTCCAGA the figure was -1.36.
